High-throughput results deposited in PubChem BioAssay by National Center for Advancing Translational Sciences (NCATS).
The list is not random: actives were taken first. Their share in the collection is about 19%.
TDP1 cell CPT: growth inhibition of DT40 Tdp1-/-;hTDP1 cells with camptothecin (screen for TDP1 inhibitors). chicken DT40 Tdp1-/-;hTDP1 cells + 20 nM CPT, ATP luminescence, 48 h. Potency, µM (doses to about 46.2 µM), without a hit: top-dose activity change, negative = growth inhibition, hits mostly inhibitors. hit rate 12% among 420,000. AID 686979; also: potency is read from the fitted curve at half-maximal effect; nearly all actives have a fitted effect of over 55% in size
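Cell growth measured by CellTiter-Glo luminescence after a minimum 48 h, 37 C compound exposure with 20 nM CPT in Tdp1-knockout DT40 cells stably expressing hTDP1, seeded 400/well; qHTS titration format.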
HT1080 IDH1KD tx: toxicity to HT-1080 IDH1 knockdown cells (counter line); HT-1080 IDH1 knockdown viability, ATP luminescence, 48 h; Potency, µM (titrated, usually from 46.1 µM), inactives show at the highest dose activity, negative = toxicity, hits mostly cytotoxic; hit rate 2% among 360,000;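 also: potency is read from the fitted curve at half-maximal effect; 0% = DMSO wells and -100% = cell-free medium wells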
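IDH1KD HT-1080 cells, 750/well, RPMI + 5% FBS; compound pinned after 2 h settling; 48 h, 37 °C; CellTiter-Glo luminescence; % activity normalised to DMSO and no-cell wells; curves fitted, classed by r2 and efficacy.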
IL-1B inflam inh: inflammasome signaling inhibition, IL-1 beta readout; THP-1 LPS/ATP IL-1B secretion, AlphaLISA, 16 h; active compounds read low; AID 743279; hit rate 4.7% among 360,000; activity change, % at 57.5 µM; in the data active = activity change below about -50%; inconclusive = mostly about -30% to -49%
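Secreted IL-1B measured by AlphaLISA bead assay after 16 h compound exposure of THP-1 cells; compounds (final up to 57.5 uM) added 1 h before LPS (250 ng/mL) and ATP (1.25 mM) stimulation; lower signal means less secretion.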
HT1080-NT tox: kills 2HG-producing HT-1080-NT fibrosarcoma cells. AID 686970. Potency, µM (top dose mostly 46.1 µM), inactives show at the highest dose activity, negative = less viability, usual class: cytotoxic. hit rate 1.6% among 360,000. HT-1080-NT fibrosarcoma viability, CellTiter-Glo ATP luminescence, 48 h;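 also: NT is the 2HG producing partner of a matched IDH1 knockdown line; potency is read from the fitted curve at half-maximal effect; 0% = DMSO-treated cells and -100% = media-only wells without cells; nearly all actives have a fitted effect of over 55% in size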
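Luminescent CellTiter-Glo readout after 48 hours of compound exposure at 37 degrees C defined viability of HT-1080-NT cells. Activity was normalized to DMSO wells and cell-free media wells; concentration-response curves were fitted and assigned curve classes.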
TDP1 cell noCPT: qHTS for Inhibitors of human tyrosyl-DNA phosphodiesterase 1 (TDP1): qHTS in cells in absence of CPT; Potency, µM (highest dose often 46.2 µM), inactives show top-dose activity change, negative = growth inhibition, most hits filed as inhibitors; DT40 Tdp1-/- hTDP1 cells, no CPT, ATP luminescence, 48 h; hit rate 15% among 420,000; also: potency is read from the fitted curve at half-maximal effect; nearly all actives have a fitted effect of over 55% in size
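Camptothecin absent (DMSO only). Human TDP1-complemented DT40 knockout cells, 400 cells/well, 37 °C for minimum 48 hr; ATP measured via CellTiter-Glo, 30 min dark incubation, luminescence.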
An asterisk follows results filed as active; u = inconclusive; x = no result shown; [ ] = dose if it differs, or a comment. Unless noted, calls follow the shape of the dose curve; as a rule, active = well fitted curve in the direction sought with a large enough effect; inconclusive = small, poorly fitted or top-dose-only effect, or another doubt; inactive = no such curve, though single readings can be large; an effect the other way counts as inactive or inconclusive. Unless noted, % is scaled to controls: 0 for no effect and ±100 for the full control effect.

SMILES	TDP1 cell CPT	HT1080 IDH1KD tx	IL-1B inflam inh	HT1080-NT tox	TDP1 cell noCPT
COc1ccc2c(C)c(CC(=O)NCc3ccc(C)cc3)c(=O)oc2c1OC	0%	x	x	x	-23%
COc1ccc(CN2CCC3CC2c2cc(Cl)ccc23)cc1 (stereo unspecified)	18µM*	-1%	11	-7%	18µM*
O=C(N/N=C/C(Br)=C/c1ccccc1)c1ccccc1[N+](=O)[O-]	13µM*	-1%	-19	-3%	13µM*
Cc1cc([N+](=O)[O-])ccc1NC(=O)CSc1nnc(C)n1C	0%	5%	-16	-1%	-2%
COc1cccc(C(=O)N(Cc2ccc(C)o2)C2CCS(=O)(=O)C2)c1 (stereo unspecified)	-27%	x	x	x	-22%
CC(=O)Nc1cc(-c2cccc(C(=O)NCCO)c2)cn2c(-c3ccc(F)cc3)cnc12	15µM*	-26%	-21	u	21µM*
COc1ccc(/C=C/c2ccc(=O)n(Cc3ccccc3)n2)cc1	u	u	-156*	-16%	u
O=C(O)c1ccc(NC(CSCc2cccc(F)c2)C(=O)O)c([N+](=O)[O-])c1 (stereo unspecified)	8%	-1%	2	8%	-8%
COc1ccc(CNC(=O)c2cnn(-c3ccc(C)cc3)c2-n2cccc2)cc1OC	u	x	x	x	16µM*
Cn1c(SCC(=O)c2cc(Cl)c(Cl)s2)nnc1-c1ccco1	5%	1%	x	-1%	-30%
COc1ccc(NC(=S)Nc2ccc(OCc3ccccc3)cc2)c(OC)c1	21µM*	-11%	34	-14%	26µM*
O=C(N/N=C/c1ccc(O)cc1O)c1ccc(NC(=O)C2CCCCC2)cc1	6.5µM*	9.2µM*	267	u	7.3µM*
COc1ccc2c(c1)c(C(=O)CN1CCc3ccccc3C1)c(C)n2C	u	-10%	1	-1%	21µM*
CC(=O)Oc1cc(OC(C)=O)c2c(=O)cc(-c3ccc(OC(C)=O)c(OC(C)=O)c3)oc2c1	u	x	x	x	27µM*
Cc1oc(-c2ccccc2NC(=O)c2ccccc2)nc1CNC(=O)c1cccc(-n2cccn2)c1	-16%[9.04 µM]	x	x	x	-8%
Cc1ccc(CCNC(=O)C2CC(c3ccccc3C(F)(F)F)=NO2)cc1 (stereo unspecified)	-25%	5%	-1	5%	-12%
COc1ccc(CNCCc2ccc([N+](=O)[O-])cc2)c(OC)c1OC	6.5µM*	-15%	-5	-18%	21µM*
Cc1ccccc1NC(=O)CSc1nc(N2CCCCC2)nc(N2CCCCC2)n1	u	5%	22	-3%	-15%
O=C(COC(=O)c1ccc(O)cc1)Nc1ccccc1-c1ccccc1	u	-21%	10	-20%	21µM*
CCCn1c(=O)c2sccc2n2c(CCCC(=O)Nc3ccc(Oc4ccccc4)cc3)nnc12	10µM*	x	x	x	15µM*
C=CCN(CC=C)C(=S)NC(=O)/C=C/c1ccccc1	u	14%	20	10%	23µM*
O=C(Nc1cccc(C(F)(F)F)c1)C1CCN(c2nnc(-n3cccc3)s2)CC1	u	x	x	x	21µM*
CC(=O)C1C=CC(C)(C(=O)O)C2C=C(C)C(=O)C(C)(O)C12 (stereo unspecified)	6%	7%	16	15%	-2%
CC(=O)Nc1cc(-c2cccc(C(=O)NCCO)c2)cn2c(-c3cccc(C(F)(F)F)c3)cnc12	18µM*	u	-14	23µM*	23µM*
CCC(C)(C)C1CCC2(CC1)NC(=O)N(CC(=O)N(C)Cc1ccc3c(c1)OCCO3)C2=O (stereo unspecified)	u	12%	-17	4%	21µM*
SMILES	TDP1 cell CPT	HT1080 IDH1KD tx	IL-1B inflam inh	HT1080-NT tox	TDP1 cell noCPT
COc1ccc(CCNC(=O)c2cccc(-n3c(C)nc4cccnc43)c2)cc1OC	-21%	x	x	x	u
COc1ccc(C2NC(=O)NC(C)=C2C(=O)OCc2ccc3c(c2)OCO3)cc1OC (stereo unspecified)	u	u	-15	7%	u
Cc1ccc(C)c(N2CCN(CCCNC(=O)c3ccc4nc(N5CCC(C)CC5)sc4c3)CC2)c1	15µM*	x	x	x	9.2µM*
CCOc1ccc(NC(=O)c2ccc3c(c2)CCN3S(C)(=O)=O)cc1	1%	-1%	-26	-2%	-13%
COc1ccc2cc(C(=O)C3CCCN(Cc4cnc(N5CCOCC5)s4)C3)ccc2c1 (stereo unspecified)	u	-16%	u	-3%	18µM*
Cc1ccc(S(=O)(=O)N2C[C@H]3C(=O)C[C@@H](c4ccccc4)N(S(=O)(=O)c4ccc(C)cc4)[C@H]3C[C@H]2c2cccs2)cc1	-2%	25%	-10	16%	u
Cc1ccc(C)c(N2CCN(c3ccncc3N)CC2)c1	18µM*	-5%	-3	-10%	13µM*
CCOc1ccc(NC(=O)CN(C)C(=O)C2CSC3(C)CCC(=O)N23)cc1OCC (stereo unspecified)	u	2%	27	10%	0%
COc1ccc(CNC(=O)/C=C/c2ccc(S(=O)(=O)NCc3ccco3)cc2)cc1OC	u	-1%	-8	-6%	26µM*
CCOc1ccccc1CNC(=O)C1CCCN(c2nn3c(=O)cc(C)nc3s2)C1 (stereo unspecified)	8%	2%	5	5%	17%
c1ccc(COc2ncnc3c2ncn3CCCN2CCN(c3ccccn3)CC2)cc1	u	-1%	-26	-11%	16µM*
CC(Sc1nncs1)C(=O)NC1CCCCC1C (stereo unspecified)	-26%	7%	17	-3%	18%
CCc1ccccc1N(CC)C(=O)C1CCN(c2ncnc3c2nc2n3CCCCC2)CC1	8.2µM*	u	-27	-5%	4.1µM*
